Results filed as inconclusive are left out. Activity calls are given as the source filed them. Calls come from the whole dose curve; as a rule, active = well fitted curve in the direction sought with a large enough effect; inconclusive = small, poorly fitted or top-dose-only effect, or another doubt; inactive = no such curve, though single readings can be large; an effect the other way counts as inactive or inconclusive.
How the values were obtained:
[1] = BET inhibitor-based combinations targeting novel dependencies in MECOM-rearranged (r) AML: OCI-AML3 cell line (AID 2202232); settings: Potency: OCI-AML3 viability; note: nearly all actives have a fitted effect of over 35% in size
In short: (§1)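 Readout: CellTiter-Glo luminescence. Exposure: 48 h, 11 concentrations, 500 cells/well. Metric: AUC and within-line Z-AUC after DMSO/empty-well normalization.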

[2] = BET inhibitor-based combinations targeting novel dependencies in MECOM-rearranged (r) AML: HNT-34 cell line (AID 2202234); note: nearly all actives have a fitted effect of over 35% in size
In short: (§2)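 Seeding density was 500 cells/well, and drug exposure lasted 48 hr under standard culture conditions. Read-out used CellTiter-Glo reagent with a 15 min room-temperature incubation before luminescence measurement; AUC and Z-AUC summarize the normalized responses.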

[3] = BET inhibitor-based combinations targeting novel dependencies in MECOM-rearranged (r) AML: AML-194 cell line (AID 2202237; note: nearly all actives have a fitted effect of over 40% in size)
In short: as §1

[4] = BET inhibitor-based combinations targeting novel dependencies in MECOM-rearranged (r) AML: MV-4-11 cell line (AID 2202233); note: nearly all actives have a fitted effect of over 45% in size
In short: as §2

[5] = BET inhibitor-based combinations targeting novel dependencies in MECOM-rearranged (r) AML: UCSD-AML1 cell line (AID 2202235); note: nearly all actives have a fitted effect of over 40% in size
In short: as §2

[6] = BET inhibitor-based combinations targeting novel dependencies in MECOM-rearranged (r) AML: AML-191 cell line (AID 2202236; note: nearly all actives have a fitted effect of over 35% in size)
In short: as §1
Potency is the fitted concentration of half-maximal effect.

Question: What does the source list for `Cc1onc(-c2ccccc2)c1-c1ccc(S(N)(=O)=O)cc1`?
Answer: Potency [1]: inactive; Potency [2]: inactive; Potency [3]: inactive

Question: With `COc1ccc(COc2ccc(Cc3cnc(N)nc3N)cc2OC)cc1` as the compound, how does the Potency [4] read?
Answer: The Potency was “inactive”.

Question: With `CCN1C(=O)CNc2ncc(-c3ccc(-c4ncn[nH]4)nc3C)nc21` as the compound, how does the Potency [4] read?
Answer: The Potency was 1.66 µM (active).

Question: And the Potency [2]?
Answer: Its Potency is 2.09 µM (active).

Question: And the Potency [5]?
Answer: Its Potency is 0.186 µM (active).

Question: Which Potency [1] does the source give for `C[C@H](NC(=O)C(=O)Nc1ccccc1C(C)(C)C)C(=O)N[C@@H](CC(=O)O)C(=O)COc1c(F)c(F)cc(F)c1F` here?
Answer: Its Potency is 10.5 µM (active).

Question: What about the Potency [6] of the same compound?
Answer: Its Potency is 20.9 µM (active).

Question: What does the source list for `CNC(=O)[C@@H](NC(=O)[C@H](CC(C)C)[C@H](O)C(=O)NO)C(C)(C)C`?
Answer: Potency [4]: 16.6 µM (active); Potency [2]: 14.8 µM (active); Potency [5]: inactive

Question: For `O=C(Nc1cccc(Nc2ncc(Br)c(NCCc3cnc[nH]3)n2)c1)N1CCCC1`, which Potency [4] is on record?
Answer: Its Potency is 0.118 µM (active).

Question: And the Potency [2]?
Answer: The Potency was 1.66 µM (active).

Question: And the Potency [5]?
Answer: Its Potency is 1.18 µM (active).

Question: And the Potency [6]?
Answer: The Potency was 5.25 µM (active).

Question: What about the Potency [3] of the same compound?
Answer: Its Potency is 5.9 µM (active).
